Source: PubChem BioAssay (NCI)
Compounds without any hit were thinned out: in the full panel of roughly 83,000, 20% have a hit.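 Plates (96-well) were seeded with cells, treated with compound at one concentration, and incubated for 48 hours before percent growth was determined.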

What was measured:
Experiment in all cases: NCI-60 one-dose screen, 48 h (100 = growth as untreated, 0 = no growth, -100 = all killed)
Settings in all cases: 10 µM unless noted; active = growth percent below 10; inactive = the rest
T-47D breast = test system: T-47D breast
BT-549 breast = test system: BT-549 breast
MDA-MB-435 melanoma = test system: MDA-MB-435 melanoma
SW-620 colon = test system: SW-620 colon
MCF7 breast = test system: MCF7 breast
HCT-116 colon = test system: HCT-116 colon
HCC-2998 colon = test system: HCC-2998 colon
KM12 colon = test system: KM12 colon

Measured: growth

O=C(OC1CCCC1)c1ccccc1Cl
inactive: T-47D breast 96% | BT-549 breast 104% | MDA-MB-435 melanoma 105% | SW-620 colon 106% | MCF7 breast 96.2% | HCT-116 colon 98.7% | HCC-2998 colon 103% | KM12 colon 105%

NNC(=O)c1ccccc1N
inactive: T-47D breast 103% | BT-549 breast 121% | MDA-MB-435 melanoma 114% | SW-620 colon 103% | MCF7 breast 101% | HCT-116 colon 99.3% | HCC-2998 colon 112% | KM12 colon 105%

COc1ccc(C)cc1NC(=O)SC(C)C
inactive: T-47D breast 89.7% [100 µM] | BT-549 breast 101% [100 µM] | MDA-MB-435 melanoma 101% [100 µM] | SW-620 colon 99.8% [100 µM] | MCF7 breast 87% [100 µM] | HCT-116 colon 104% [100 µM] | HCC-2998 colon 98.5% [100 µM] | KM12 colon 101% [100 µM]

Cc1ccc(C)c(CCO)c1
inactive: T-47D breast 103% | BT-549 breast 94.3% | MDA-MB-435 melanoma 107% | SW-620 colon 98.3% | MCF7 breast 112% | HCT-116 colon 107% | HCC-2998 colon 103% | KM12 colon 101%

Cc1ccc(NC(=S)N2CCOCC2)cc1C
inactive: T-47D breast 92.1% | BT-549 breast 102% | MDA-MB-435 melanoma 83.2% | SW-620 colon 109% | MCF7 breast 104% | HCT-116 colon 89.5% | HCC-2998 colon 109% | KM12 colon 101%

COC(CCCl)c1ccc(Cl)cc1 (stereo not drawn)
inactive: T-47D breast 98.1% | BT-549 breast 102% | MDA-MB-435 melanoma 107% | SW-620 colon 100% | MCF7 breast 99% | HCT-116 colon 103% | HCC-2998 colon 106% | KM12 colon 102%

CC12CCC3c4ccc(O)cc4CCC3C1CCC2=O (stereo not drawn)
inactive: T-47D breast 103% | BT-549 breast 89.2% | MDA-MB-435 melanoma 112% | SW-620 colon 110% | MCF7 breast 128% | HCT-116 colon 95.3% | HCC-2998 colon 102% | KM12 colon 109%

O=c1n(CC2CO2)c(=O)n(CC2CO2)n1CC1CO1 (stereo not drawn)
inactive: T-47D breast 52.4% | BT-549 breast 54.4% | MDA-MB-435 melanoma 90.4% | SW-620 colon 66.3% | MCF7 breast 31% | HCT-116 colon 57.7% | HCC-2998 colon 75.2% | KM12 colon 84.4%

C=C1SC(=Nc2c(C)cccc2C)N(c2nc(Cl)nc(Cl)n2)C12CCCCC2
inactive: T-47D breast 101% | BT-549 breast 91.6% | MDA-MB-435 melanoma 93.5% | SW-620 colon 112% | MCF7 breast 103% | HCT-116 colon 93.7% | HCC-2998 colon 111% | KM12 colon 103%

NCC(O)C(O)C(O)C(O)CO (stereo not drawn)
inactive: T-47D breast 84.1% | BT-549 breast 91.3% | MDA-MB-435 melanoma 100% | SW-620 colon 97.2% | MCF7 breast 97.1% | HCT-116 colon 86.4% | HCC-2998 colon 99.1% | KM12 colon 98.5%

Nc1ccc2c(c1)Cc1cc(N)c(N)cc1-2
inactive: T-47D breast 84.4% | BT-549 breast 104% | MDA-MB-435 melanoma 104% | SW-620 colon 100% | MCF7 breast 73.3% | HCT-116 colon 95.8% | HCC-2998 colon 110% | KM12 colon 94.3%

O=S(=O)(O)c1cccnc1
inactive: T-47D breast 106% | BT-549 breast 111% | MDA-MB-435 melanoma 102% | SW-620 colon 98.9% | MCF7 breast 99.9% | HCT-116 colon 126% | HCC-2998 colon 153% | KM12 colon 101%

CC(=O)CSc1ncnc2nc[nH]c12
inactive: T-47D breast 82% | BT-549 breast 102% | MDA-MB-435 melanoma 89.7% | SW-620 colon 96% | MCF7 breast 74.7% | HCT-116 colon 88.7% | HCC-2998 colon 97.5% | KM12 colon 123%

CC(=O)/C(C)=N\OC(=O)Nc1ccccc1
inactive: T-47D breast 94.4% | BT-549 breast 101% | MDA-MB-435 melanoma 103% | SW-620 colon 107% | MCF7 breast 93.5% | HCT-116 colon 102% | HCC-2998 colon 94.7% | KM12 colon 101%

CC(=O)C1C(=O)C(=O)N(c2cccc([N+](=O)[O-])c2)C1=O (stereo not drawn)
inactive: T-47D breast 101% | BT-549 breast 109% | MDA-MB-435 melanoma 104% | SW-620 colon 111% | MCF7 breast 94.3% | HCT-116 colon 109% | HCC-2998 colon 85.9% | KM12 colon 112%

COc1cc(CC#N)c([N+](=O)[O-])cc1OC
inactive: T-47D breast 105% | BT-549 breast 105% | MDA-MB-435 melanoma 111% | SW-620 colon 119% | MCF7 breast 102% | HCT-116 colon 93.5% | HCC-2998 colon 108% | KM12 colon 104%

CC(=O)OC/C(C)=C\CC(C)COC(C)=O (stereo not drawn)
inactive: T-47D breast 104% | BT-549 breast 102% | MDA-MB-435 melanoma 94.9% | SW-620 colon 97.6% | MCF7 breast 90.2% | HCT-116 colon 95.1% | HCC-2998 colon 103% | KM12 colon 104%

C=CC1=NC(C)(C)CC(C)O1 (stereo not drawn)
inactive: T-47D breast 92.2% | BT-549 breast 109% | MDA-MB-435 melanoma 94.7% | SW-620 colon 104% | MCF7 breast 93.4% | HCT-116 colon 107% | HCC-2998 colon 110% | KM12 colon 109%

CCNC(=O)Oc1ccc[nH]c1=O
inactive: T-47D breast 86.1% | BT-549 breast 110% | MDA-MB-435 melanoma 103% | SW-620 colon 105% | MCF7 breast 91.5% | HCT-116 colon 108% | HCC-2998 colon 106% | KM12 colon 104%

CCOC(=O)c1ccc(C(C)(C)C)cc1
inactive: T-47D breast 105% | BT-549 breast 109% | MDA-MB-435 melanoma 108% | SW-620 colon 107% | MCF7 breast 104% | HCT-116 colon 102% | HCC-2998 colon 100% | KM12 colon 105%

Cc1cc(CC(=O)NCCO)n(CCO)c(=O)c1
inactive: T-47D breast 84.1% | BT-549 breast 111% | MDA-MB-435 melanoma 107% | SW-620 colon 98% | MCF7 breast 102% | HCT-116 colon 97.5% | HCC-2998 colon 103% | KM12 colon 107%

O=C(O)c1cccc(-n2ncc(Cl)c(Cl)c2=O)c1
inactive: T-47D breast 102% | BT-549 breast 105% | MDA-MB-435 melanoma 93.2% | SW-620 colon 113% | MCF7 breast 74.8% | HCT-116 colon 105% | HCC-2998 colon 108% | KM12 colon 77.2%

OCc1cccnc1
inactive: T-47D breast 106% | BT-549 breast 106% | MDA-MB-435 melanoma 97.2% | SW-620 colon 102% | MCF7 breast 94% | HCT-116 colon 107% | HCC-2998 colon 107% | KM12 colon 105%

C=CCNC(=S)N/C=C(/C(=O)c1ccccc1)c1ccccc1
inactive: T-47D breast 99.4% | BT-549 breast 98.2% | MDA-MB-435 melanoma 98.6% | SW-620 colon 98.9% | MCF7 breast 97.6% | HCT-116 colon 115% | HCC-2998 colon 105% | KM12 colon 104%

ClCC(Cl)[C@@H]1CC2C=CC1C2 (stereo partly drawn)
inactive: T-47D breast 98.8% | BT-549 breast 103% | MDA-MB-435 melanoma 96.9% | SW-620 colon 105% | MCF7 breast 98.1% | HCT-116 colon 98.4% | HCC-2998 colon 118% | KM12 colon 115%

C[C@H](CCC[C@H](C)OS(=O)(=O)c1ccccc1)OS(=O)(=O)c1ccccc1
inactive: T-47D breast 100% | BT-549 breast 125% | MDA-MB-435 melanoma 108% | SW-620 colon 105% | MCF7 breast 101% | HCT-116 colon 95.1% | HCC-2998 colon 120% | KM12 colon 107%

CC(C)N(CCCC#N)C(C)C
inactive: T-47D breast 94.2% | BT-549 breast 112% | MDA-MB-435 melanoma 103% | SW-620 colon 99.2% | MCF7 breast 83.7% | HCT-116 colon 98.8% | HCC-2998 colon 106% | KM12 colon 105%

CCOc1ccncc1[N+](=O)[O-]
inactive: T-47D breast 104% | BT-549 breast 111% | MDA-MB-435 melanoma 107% | SW-620 colon 101% | MCF7 breast 100% | HCT-116 colon 108% | HCC-2998 colon 106% | KM12 colon 101%

C/C=C/C1OCC(CC)C(CCC)O1 (stereo not drawn)
inactive: T-47D breast 107% | BT-549 breast 108% | MDA-MB-435 melanoma 107% | SW-620 colon 105% | MCF7 breast 95.8% | HCT-116 colon 103% | HCC-2998 colon 124% | KM12 colon 102%

COCC(N)=O
inactive: T-47D breast 98.4% | BT-549 breast 93.2% | MDA-MB-435 melanoma 105% | SW-620 colon 99.7% | MCF7 breast 102% | HCT-116 colon 99% | HCC-2998 colon 110% | KM12 colon 98.9%

O=c1cc(Cl)nc2ccccn12
inactive: T-47D breast 103% | BT-549 breast 107% | MDA-MB-435 melanoma 108% | SW-620 colon 105% | MCF7 breast 91.4% | HCT-116 colon 99.6% | HCC-2998 colon 102% | KM12 colon 96.6%

COC(=O)C1=C(C)C(=O)CC1
inactive: T-47D breast 127% | BT-549 breast 114% | MDA-MB-435 melanoma 121% | SW-620 colon 106% | MCF7 breast 97.4% | HCT-116 colon 103% | HCC-2998 colon 116% | KM12 colon 121%

CCOC(=O)C1(N)CCCCC1
inactive: T-47D breast 93.4% | BT-549 breast 113% | MDA-MB-435 melanoma 99.2% | SW-620 colon 103% | MCF7 breast 97.1% | HCT-116 colon 96% | HCC-2998 colon 101% | KM12 colon 107%

CCN(CC)CCCC(C)NC(=S)N/N=C(\C)c1ccccn1 (stereo not drawn)
inactive: T-47D breast 56.7% | BT-549 breast 65.5% | MDA-MB-435 melanoma 54.8% | SW-620 colon 47.5% | MCF7 breast 25.7% | HCT-116 colon 23.9% | HCC-2998 colon 56.8% | KM12 colon 36.4%

C=CCc1cc(OC)c(O)c(OC)c1
inactive: T-47D breast 83.7% | BT-549 breast 106% | MDA-MB-435 melanoma 108% | SW-620 colon 114% | MCF7 breast 96.9% | HCT-116 colon 92.6% | HCC-2998 colon 102% | KM12 colon 104%

CC(=O)C[n+]1ccc(C)cc1Sc1ccccc1C
inactive: T-47D breast 82.2% | BT-549 breast 90% | MDA-MB-435 melanoma 101% | SW-620 colon 100% | MCF7 breast 90.3% | HCT-116 colon 92.9% | HCC-2998 colon 108% | KM12 colon 94.1%
